Experimental data reported in PubChem BioAssay.
Calls of active or inactive are those of the source.

What was measured:
[1] = small molecules captured by biotinylated probe aFSTL3 – biochemical, small-molecule microarray, fluorescence 635/667, stem cell growth factor project, primary screen (AID 1064); conditions: higher = more signal;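 further: measures binding of the biotinylated anti-FSTL3 antibody to printed compounds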
[2] = binders from COS7 lysate, DM2A8 probe, primary screen, torsin A project, cell lysate, small-molecule microarray, fluorescence 635/667 (AID 1065); conditions: higher = more signal, COS7 lysate expressing mutant human TOR1A
[3] = small molecules captured by biotinylated probe aFGF2 – biochemical, small-molecule microarray, fluorescence 635/667, stem cell growth factor project, primary screen (AID 1067); conditions: higher = more signal;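 further: measures binding of biotinylated aFGF2 protein to printed compounds on slides; z-score merges feature fluorescence and signal-to-noise across triplicate slides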
[4] = small molecules captured by biotinylated probe aFGF10 – biochemical, small-molecule microarray, fluorescence 635/667, stem cell growth factor project, primary screen (AID 1071); conditions: higher = more signal;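 further: score merges 667 nm spot intensity and signal to noise from triplicate slides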
[5] = molecular target: Neurogenic locus notch homolog protein 2 (Homo sapiens) (UniProt Q04721); assay: small molecules binding Notch2 protein – biochemical, small-molecule microarray, 635 nm fluorescence, stem cell growth factors, primary screen (AID 1073); conditions: higher = more signal
[6] = molecular target: Pro-neuregulin-1, membrane-bound isoform (Homo sapiens) (UniProt Q02297); assay: small molecules binding neuregulin-1 protein – biochemical, small-molecule microarray, fluorescence 635/667, psychiatric disease protein project, primary screen (AID 1075); conditions: NRG1 binding, 635 nm fluorescence, higher = more signal;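 further: score combines 667 nm spot fluorescence with signal to noise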
Chain of Pro-neuregulin-1, membrane-bound isoform (Homo sapiens) (Q02297 whole entry, looked up, the tested form may be a part, canonical isoform): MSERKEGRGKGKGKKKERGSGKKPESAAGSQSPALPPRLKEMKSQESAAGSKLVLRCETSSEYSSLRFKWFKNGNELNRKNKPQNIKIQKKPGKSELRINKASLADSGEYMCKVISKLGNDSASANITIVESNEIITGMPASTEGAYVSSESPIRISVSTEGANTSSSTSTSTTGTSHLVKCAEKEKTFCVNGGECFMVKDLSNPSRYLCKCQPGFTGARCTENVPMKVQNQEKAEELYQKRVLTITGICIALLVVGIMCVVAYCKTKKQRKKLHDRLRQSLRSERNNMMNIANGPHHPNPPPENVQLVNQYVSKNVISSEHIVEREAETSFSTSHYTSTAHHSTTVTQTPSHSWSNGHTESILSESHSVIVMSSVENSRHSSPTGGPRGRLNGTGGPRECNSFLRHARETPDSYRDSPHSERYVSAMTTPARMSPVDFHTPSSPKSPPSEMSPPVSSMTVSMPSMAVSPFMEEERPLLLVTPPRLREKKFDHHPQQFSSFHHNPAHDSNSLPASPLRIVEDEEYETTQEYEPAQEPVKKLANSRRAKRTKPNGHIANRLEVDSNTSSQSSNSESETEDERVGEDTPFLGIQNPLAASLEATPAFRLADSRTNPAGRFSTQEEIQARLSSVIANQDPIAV

[7] = system: Neuregulin-1 EGF-like domain; assay: small molecules binding NRG1 EGF domain – biochemical, small-molecule microarray, 635 nm fluorescence, primary screen (AID 1081); conditions: higher = more signal;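 further: binding of the protein to compounds printed on small-molecule microarray slides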
[8] = FRG1 expression reporter modulators in myotubes – cell-based, C2C12 myotubes, firefly/Renilla luciferase, luminescence, FRG1 inhibition for FSHD, primary screen (AID 1084); conditions: FRG1 promoter luciferase, higher = more signal, called active from +8 up or from −8 down
[9] = small molecules captured by biotinylated probe aFST – biochemical, small-molecule microarray, fluorescence 635/667, stem cell growth factor project, primary screen (AID 1086); conditions: higher = more signal;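 further: score merges 667 nm fluorescence with signal-to-noise of each printed compound spot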
[10] = binders of probe aHhip on microarray, primary screen, stem cell growth factor project, biochemical, small-molecule microarray, fluorescence 635/667 (AID 1087); conditions: higher = more signal;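 further: score merges spot fluorescence at 667nm with spot signal to noise ratio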
[11] = system: PRMT1 (protein arginine N-methyltransferase 1); assay: small molecules binding arginine methyltransferase PRMT1 – biochemical, small-molecule microarray, 635 nm fluorescence, primary screen (AID 1088); conditions: higher = more signal;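 further: binding of Prmt1 protein to compounds spotted on small-molecule microarray slides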
[12] = growth effects on S. cerevisiae YJM789 – YJM789 clinical isolate, OD600, 24 h, basal, primary screen (AID 1089); conditions: higher = more signal, called active from +8 up or from −8 down;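 further: growth of clinical yeast isolate S. cerevisiae YJM 789 seeded 1000 cells per well; test concentration not given here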
[13] = S. pombe growth modifiers, basal conditions – strain 972, OD600, 24 h, no modulator, primary screen (AID 1090);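 further: basal condition with compound alone and no growth modifier present; test concentration not given here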; conditions: S. pombe 972 growth, higher = more signal, called active from +8 up or from −8 down
[14] = budding yeast growth modifiers under rapamycin – strain BY4716, OD600, 96 h, primary screen (AID 1091); further: test concentration not given here; conditions: S. cerevisiae BY4716 + rapamycin, higher = more signal, called active from +8 up or from −8 down
[15] = molecular target: Torsin-1A-interacting protein 2 (Homo sapiens) (UniProt Q8NFQ8); assay: small molecules binding lysate-expressed LULL1 – cell lysate, human LULL1 lysate, 635/667 nm fluorescence, primary screen (AID 1092); conditions: small-molecule microarray, hLULL1 lysate binding, 635 nm fluorescence; higher = more signal;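 further: probe is lysate of COS7 cells overexpressing human LULL1; score merges per-feature 667 nm fluorescence with signal-to-noise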
Chain of Torsin-1A-interacting protein 2 (Homo sapiens) (Q8NFQ8 whole entry, looked up): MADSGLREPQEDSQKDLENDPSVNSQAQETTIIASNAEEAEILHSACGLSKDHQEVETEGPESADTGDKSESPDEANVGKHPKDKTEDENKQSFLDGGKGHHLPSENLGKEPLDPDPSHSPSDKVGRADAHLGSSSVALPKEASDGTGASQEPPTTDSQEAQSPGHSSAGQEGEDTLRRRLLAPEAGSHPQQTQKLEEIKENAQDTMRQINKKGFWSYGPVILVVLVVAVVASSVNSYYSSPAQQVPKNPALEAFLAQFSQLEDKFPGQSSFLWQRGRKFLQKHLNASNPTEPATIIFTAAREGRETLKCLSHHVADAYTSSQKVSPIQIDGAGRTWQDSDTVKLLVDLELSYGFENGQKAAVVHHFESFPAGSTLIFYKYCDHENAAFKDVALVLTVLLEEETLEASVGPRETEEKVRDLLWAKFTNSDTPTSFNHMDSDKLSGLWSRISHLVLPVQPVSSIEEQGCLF

[16] = optical density change of DRC41 E. coli – strain DRC41, OD650, 24 h, E. coli filamentation project, primary screen (AID 1093);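 further: MC1000 strain lacking acrAB efflux and sulA so SOS filamentation is blocked; test concentration not given here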; conditions: E. coli DRC41 growth, higher = more signal, called active from +8 up or from −8 down
[17] = probe aLefty2 binding to arrayed compounds – biochemical, biotinylated probe, 635/667 nm fluorescence, primary screen (AID 1094); conditions: small-molecule microarray, higher = more signal;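 further: score merges spot fluorescence near 667 nm with spot signal-to-noise ratio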
[18] = system: Noggin (protein binding on small-molecule microarray); assay: small molecules binding Noggin protein – biochemical, 635/667 nm fluorescence, primary screen (AID 1095); conditions: 635 nm fluorescence, higher = more signal;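 further: score merges 667 nm feature fluorescence with signal to noise over triplicate slides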
[19] = molecular target: Neurogenic locus notch homolog protein 3 (Homo sapiens) (UniProt Q9UM47); assay: small molecules binding NOTCH3 protein – biochemical, 635/667 nm fluorescence, primary screen (AID 1096); conditions: small-molecule microarray, 635 nm fluorescence, higher = more signal
Chain of Neurogenic locus notch homolog protein 3 (Homo sapiens) (Q9UM47 whole entry, looked up): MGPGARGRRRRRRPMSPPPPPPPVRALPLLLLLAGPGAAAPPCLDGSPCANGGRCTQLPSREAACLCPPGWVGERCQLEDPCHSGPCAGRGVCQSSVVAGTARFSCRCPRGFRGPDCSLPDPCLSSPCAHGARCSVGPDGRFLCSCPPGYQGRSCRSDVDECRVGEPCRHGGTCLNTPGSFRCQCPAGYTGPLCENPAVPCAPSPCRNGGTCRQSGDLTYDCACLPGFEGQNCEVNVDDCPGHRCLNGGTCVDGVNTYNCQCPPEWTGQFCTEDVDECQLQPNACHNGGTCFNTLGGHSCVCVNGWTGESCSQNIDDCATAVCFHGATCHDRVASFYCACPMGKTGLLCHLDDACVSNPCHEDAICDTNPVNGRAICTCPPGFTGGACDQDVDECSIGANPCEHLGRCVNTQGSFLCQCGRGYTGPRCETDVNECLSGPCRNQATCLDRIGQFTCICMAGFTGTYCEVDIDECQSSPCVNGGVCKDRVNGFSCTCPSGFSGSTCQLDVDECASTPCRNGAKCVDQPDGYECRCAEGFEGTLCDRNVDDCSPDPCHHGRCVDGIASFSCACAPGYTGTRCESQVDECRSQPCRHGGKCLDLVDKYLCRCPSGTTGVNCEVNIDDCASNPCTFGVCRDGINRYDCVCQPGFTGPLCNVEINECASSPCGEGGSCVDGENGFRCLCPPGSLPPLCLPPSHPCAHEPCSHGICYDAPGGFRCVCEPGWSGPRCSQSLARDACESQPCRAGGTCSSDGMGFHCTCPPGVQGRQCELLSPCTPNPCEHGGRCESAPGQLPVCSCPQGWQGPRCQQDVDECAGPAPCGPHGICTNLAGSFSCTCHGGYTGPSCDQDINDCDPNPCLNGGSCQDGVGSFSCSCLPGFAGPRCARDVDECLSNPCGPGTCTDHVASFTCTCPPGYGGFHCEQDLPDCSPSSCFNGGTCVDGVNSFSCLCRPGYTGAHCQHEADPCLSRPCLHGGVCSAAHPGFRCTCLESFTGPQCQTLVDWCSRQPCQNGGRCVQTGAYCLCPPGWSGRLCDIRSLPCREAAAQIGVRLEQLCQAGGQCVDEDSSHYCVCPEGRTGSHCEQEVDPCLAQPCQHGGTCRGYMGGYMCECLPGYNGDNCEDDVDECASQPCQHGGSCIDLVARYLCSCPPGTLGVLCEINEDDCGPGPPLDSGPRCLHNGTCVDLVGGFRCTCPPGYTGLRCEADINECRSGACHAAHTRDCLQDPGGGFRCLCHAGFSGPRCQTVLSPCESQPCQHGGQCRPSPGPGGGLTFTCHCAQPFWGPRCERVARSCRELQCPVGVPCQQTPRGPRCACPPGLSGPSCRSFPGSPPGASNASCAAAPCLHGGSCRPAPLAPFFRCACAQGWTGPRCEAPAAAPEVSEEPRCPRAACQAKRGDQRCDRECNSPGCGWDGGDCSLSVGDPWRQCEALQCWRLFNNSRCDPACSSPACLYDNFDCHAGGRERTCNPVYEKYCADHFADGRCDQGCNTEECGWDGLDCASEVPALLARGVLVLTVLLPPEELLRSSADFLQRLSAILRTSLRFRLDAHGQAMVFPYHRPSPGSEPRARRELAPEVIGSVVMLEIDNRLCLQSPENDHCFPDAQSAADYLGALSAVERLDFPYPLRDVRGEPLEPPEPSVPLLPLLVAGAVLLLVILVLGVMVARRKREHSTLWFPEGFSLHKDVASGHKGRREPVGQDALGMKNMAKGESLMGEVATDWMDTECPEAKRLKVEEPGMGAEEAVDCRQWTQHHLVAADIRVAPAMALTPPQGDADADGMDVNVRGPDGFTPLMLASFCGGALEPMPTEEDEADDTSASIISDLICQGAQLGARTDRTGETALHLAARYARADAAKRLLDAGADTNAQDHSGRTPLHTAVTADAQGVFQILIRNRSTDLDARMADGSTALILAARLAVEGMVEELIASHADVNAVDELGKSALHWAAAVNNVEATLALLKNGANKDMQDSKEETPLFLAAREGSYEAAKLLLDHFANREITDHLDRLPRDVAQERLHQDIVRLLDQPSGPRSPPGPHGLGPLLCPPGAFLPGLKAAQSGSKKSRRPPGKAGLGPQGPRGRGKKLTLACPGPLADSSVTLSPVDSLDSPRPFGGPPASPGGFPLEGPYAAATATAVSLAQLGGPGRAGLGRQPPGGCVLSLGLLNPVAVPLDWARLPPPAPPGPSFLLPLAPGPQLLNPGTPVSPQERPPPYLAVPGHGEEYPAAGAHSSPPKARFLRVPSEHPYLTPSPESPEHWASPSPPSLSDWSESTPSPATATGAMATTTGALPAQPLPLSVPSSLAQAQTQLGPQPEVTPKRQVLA

[20] = probe aEGFR binding to arrayed compounds – biochemical, biotinylated probe, 635/667 nm fluorescence, primary screen (AID 1097); conditions: small-molecule microarray, higher = more signal;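 further: probe is a biotinylated anti-EGFR antibody binding compounds printed on slides; score combines fluorescence near 667 nm and signal to noise of each spot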

Row | SMILES | composite z-score [1] | composite z-score [2] | composite z-score [3] | composite z-score [4] | composite z-score [5] | composite z-score [6] | composite z-score [7] | z-score [8] | composite z-score [9] | composite z-score [10] | composite z-score [11] | z-score [12] | z-score [13] | z-score [14] | composite z-score [15] | z-score [16] | composite z-score [17] | composite z-score [18] | composite z-score [19] | composite z-score [20]
1 | COc1ccc(NN2C(C(O)c3ccccc3)C=CC3C(=O)N(C4CCCCC4)C(=O)C32)cc1 (stereo not given) | 0.0373 | 0.166 | 0.0402 | 0.851 | 1.59 | 1.39 | 1.3 | 1.78 (inactive) | 1.5 | 0.224 | 1.56 | -0.0673 (inactive) | 0.991 (inactive) | 1.34 (inactive) | 3.34 | 0.0456 (inactive) | 0.107 | 1.08 | 1.06 | 0.0953
2 | C=CCN1C(=O)[C@@]2(O[C@@H](CCO)[C@H]([Si](C)(C)c3ccc(OC)cc3)[C@H]2C)c2cc(N3CCCCC3=O)ccc21 | -0.217 | 0.504 | -0.0415 | 0.268 | 0.704 | 1.12 | 1.14 | -1.11 (inactive) | 0.2 | 0.0373 | 1.55 | 0.451 (inactive) | 0.215 (inactive) | 1.81 (inactive) | 2.24 | 0.649 (inactive) | -0.157 | 1.19 | 0.868 | -0.0662
3 | C=C(CCCC)/C(=C/C[C@@H](OC(C)=O)c1cccc(OCCO)c1)c1cc(C(=O)OC)ccc1OC | 0.289 | -0.0739 | -0.14 | 0.222 | 0.0199 | 0.361 | 0.31 | 0.942 (inactive) | -0.0258 | -0.0618 | 1.57 | -0.397 (inactive) | 0.86 (inactive) | -0.709 (inactive) | 0.709 | 0.236 (inactive) | -0.0524 | 0.656 | 0.0716 | -0.0698
4 | COc1cc(Cc2cc3c(c(CCc4ccccc4)n2)[Si](C(C)C)(C(C)C)O[C@H]3c2ccccc2)cc(OC)c1OC | 0.962 | -0.133 | -0.0454 | 0.169 | -0.285 | -0.499 | -0.44 | -0.149 (inactive) | -0.273 | -0.0102 | -0.651 | -2.28 (inactive) | -19.9 (active) | -0.549 (inactive) | -0.355 | -0.637 (inactive) | -0.0284 | -0.288 | -0.446 | -0.129
5 | C=CCNC(=O)[C@@H]1[C@H]2C(=O)O[C@H](c3ccccc3)[C@H](c3ccccc3)N2[C@H](c2ccc(O)cc2)[C@@]12C(=O)Nc1ccc(C#CC3=CCCCC3)cc12 | -0.619 | 1.23 | -0.0639 | 1.1 | 0.87 | 1.15 | 1.06 | -0.231 (inactive) | -0.17 | -0.426 | 1.55 | 1.03 (inactive) | 0.185 (inactive) | 1.74 (inactive) | 2.93 | -0.43 (inactive) | -0.162 | 1.03 | 1.05 | 0.392
6 | COC(=O)C(CC#Cc1ccc2c(c1)[C@]1(C(=O)N2)[C@H](c2ccc(OCCO)cc2)N2[C@H](c3ccccc3)[C@H](c3ccccc3)OC(=O)[C@H]2[C@@H]1C(N)=O)C(=O)OC | 0.0757 | 0.268 | 0.187 | 0.489 | 0.0619 | 1.26 | 1.17 | 2.1 (inactive) | -0.0778 | 0.0826 | 1.06 | 1.76 (inactive) | 1.23 (inactive) | 6.23 (inactive) | 2.03 | -0.0446 (inactive) | -0.134 | 0.122 | 0.0497 | -0.19
7 | COC(=O)[C@@]1(Cc2ccccc2)[C@H]2c3cc(C(=O)N(C)C)n(CCF)c3C[C@H]2CN1C(=O)c1ccccc1 | 1.57 | 2.12 | 0.181 | 0.103 | 1.31 | 2.17 | 0.592 | 1.52 (inactive) | 0.974 | -0.0296 | 0.479 | 0.176 (inactive) | 1.18 (inactive) | 0.678 (inactive) | 2.21 | -0.0418 (inactive) | 0.534 | -0.669 | 0.782 | 0.21
8 | CCCCC(=C=CC[C@H](O)c1ccccc1OCCO)CCO | -0.121 | -0.46 | -0.0579 | 0.656 | -0.543 | 1.4 | 0.787 | 0.125 (inactive) | -0.299 | 0.0749 | 0.95 | 0.149 (inactive) | -0.211 (inactive) | -0.34 (inactive) | 1.04 | 0.288 (inactive) | -0.19 | -0.0419 | -0.102 | -0.0664
9 | COCCOC(=O)N1C(=O)[C@@]2(c3cc(C#CC4=CCCCC4)ccc31)[C@H](c1ccc(O)cc1)N1[C@H](c3ccccc3)[C@H](c3ccccc3)OC(=O)[C@H]1[C@@H]2C(=O)N1CCc2cc(OC)c(OC)cc2C1 | -0.253 | -0.252 | -0.0824 | 0.142 | 0.454 | 0.554 | 1.11 | 0.237 (inactive) | 0.0477 | -0.0296 | 1.15 | 0.793 (inactive) | 0.244 (inactive) | 0.543 (inactive) | 2.56 | 0.0512 (inactive) | 0.0113 | 0.286 | 0.399 | -0.0065
10 | COCCOC(=O)N1C(=O)[C@@]2(c3ccccc31)[C@H](C(=O)Nc1nc3ccccc3s1)[C@H]1C(=O)O[C@H](c3ccccc3)[C@H](c3ccccc3)N1[C@@H]2c1ccccc1OCCO | 0.451 | 0.0049 | -0.0036 | 0.798 | 1.15 | 1.05 | 1.2 | 2.13 (inactive) | 0.318 | 0.157 | 1.56 | 2.4 (inactive) | 2.78 (inactive) | 5.08 (inactive) | 2.73 | 0.694 (inactive) | 0.248 | 0.579 | 1.1 | -0.0035
